Compound activity as filed in PubChem BioAssay.
Most compounds without a hit are left out; they make up all but 19% or so of the library.
HT1080-NT tox = kills 2HG-producing HT-1080-NT fibrosarcoma cells; hit rate 1.6% among 360,000; HT-1080-NT fibrosarcoma viability, CellTiter-Glo ATP luminescence, 48 h; Potency, µM (doses to about 46.1 µM), for the others: at the highest dose activity, negative = less viability, usual class: cytotoxic; AID 686970;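 note: NT is the 2HG producing partner of a matched IDH1 knockdown line; 0% = DMSO-treated cells and -100% = media-only wells without cells; nearly all actives have a fitted effect of over 55% in size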
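Toxicity toward the 2HG-producing NT line was scored as %Activity, normalised to DMSO and no-cell wells, from CellTiter-Glo luminescence after 48 hours' treatment.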
KB-3-1 tox = KB-3-1 parental cell cytotoxicity; KB-3-1 viability, CellTiter-Glo ATP luminescence, 72 h; Potency, µM (doses to about 46.1 µM), usual class: cytotoxic; hit rate 1.4% among 400,000; note: nearly all actives have a fitted effect of over 60% in size
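Parental KB-3-1 adenocarcinoma cells in phenol-red-free DMEM with 10% FBS were pin-treated with compounds at several concentrations, incubated 72 h at 37 °C, and viability read by CellTiter-Glo luminescence; concentration-effect curves were fitted after normalization.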
TDP1 cell noCPT = qHTS for Inhibitors of human tyrosyl-DNA phosphodiesterase 1 (TDP1): qHTS in cells in absence of CPT. hit rate 15% among 420,000. AID 686978, 2013. DT40 Tdp1-/- hTDP1 cells, no CPT, ATP luminescence, 48 h. Potency, µM (series often up to 46.2 µM), for the others: top-dose activity change, negative = growth inhibition, usual class: inhibitors; note: nearly all actives have a fitted effect of over 55% in size
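Compound effects on proliferation are scored in DT40 Tdp1-/-;hTDP1 cells in the absence of CPT. ATP levels (CellTiter-Glo luminescence) are recorded after a ≥48 hr, 37 °C incubation.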
HT1080 IDH1KD tx = HT-1080 IDH1 knockdown cell toxicity (counter line); Potency, µM (titrated, usually from 46.1 µM), for inactives: top-dose activity, negative = toxicity, hits mostly cytotoxic; AID 686971; hit rate 2% among 360,000; HT-1080 IDH1 knockdown viability, ATP luminescence, 48 h;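 note: 0% = DMSO wells and -100% = cell-free medium wells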
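Assay cells: HT-1080 with IDH1 knockdown, 750 per well, RPMI/5% FBS. Exposure: 48 h at 37 °C following 2 h pre-incubation. Read: CellTiter-Glo luminescence; fitted concentration-response, curve class assigned.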
TDP1 cell CPT = DT40-hTDP1 cell growth loss with CPT; Potency, µM (top dose mostly 46.2 µM), for inactives: top-dose activity change, negative = growth inhibition, hits mostly inhibitors; hit rate 12% among 420,000; chicken DT40 Tdp1-/-;hTDP1 cells + 20 nM CPT, ATP luminescence, 48 h; AID 686979; note: nearly all actives have a fitted effect of over 55% in size
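Chicken DT40 Tdp1-/- cells complemented with human TDP1, 400 cells/well, exposed to compounds plus 20 nM camptothecin for at least 48 h at 37 C; viability read as ATP content by CellTiter-Glo luminescence.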
KB-V1 MDR tox = kills drug-selected multidrug resistant KB-V1 cells; KB-V1 MDR cells viability, CellTiter-Glo, 72 h; Potency, µM (doses to about 46.1 µM), most hits filed as cytotoxic; hit rate 3.4% among 400,000; AID 1347076; note: nearly all actives have a fitted effect of over 60% in size
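Drug-selected KB-V1 cells, grown in DMEM lacking phenol red with 10% FBS, receive compound titrations; after three days at 37 degrees C, surviving cell ATP is quantified by CellTiter-Glo luminescence and responses normalized and curve-fitted.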
* = called active by the depositor; [ ] = another dose, or the depositor's remark. Calls come from the whole dose curve; as a rule, active = well fitted curve in the direction sought with a large enough effect; inconclusive = small, poorly fitted or top-dose-only effect, or another doubt; inactive = no such curve, though single readings can be large; an effect the other way counts as inactive or inconclusive. Unless noted, % is set by controls: 0 for no effect and ±100 for the full control effect; potency is the fitted concentration of half-maximal effect.

How did Cc1ccc(NC2=CC(c3ccccc3F)N(c3ccc(C)cc3)C2=O)cc1 (configuration not stated) do in these assays?
KB-3-1 tox: inactive; TDP1 cell noCPT: inconclusive; TDP1 cell CPT: -29.3%; KB-V1 MDR tox: inactive

How did Brc1cccc(-c2nnc3sc(CN4CCC5(CC4)OCCO5)cn23)c1 do in these assays?
HT1080-NT tox: 3.3%; KB-3-1 tox: inactive; TDP1 cell noCPT: inconclusive; HT1080 IDH1KD tx: 0.5%; TDP1 cell CPT: inconclusive; KB-V1 MDR tox: 20.6µM*

How did O=C(Nc1ccc(Br)cc1)Nc1ccccc1Cl do in these assays?
HT1080-NT tox: -12.4%; KB-3-1 tox: inactive; TDP1 cell noCPT: 10.3µM*; HT1080 IDH1KD tx: -11.8%; TDP1 cell CPT: 14.6µM*; KB-V1 MDR tox: inactive

How did O=C(O)CCN(CC(=O)c1ccc(Cl)cc1)S(=O)(=O)c1ccc([N+](=O)[O-])cc1 do in these assays?
HT1080-NT tox: 4.7%; KB-3-1 tox: inactive; TDP1 cell noCPT: 0.8%; HT1080 IDH1KD tx: 3.5%; TDP1 cell CPT: 4.0%; KB-V1 MDR tox: inactive

How did Cc1sc2nc(CSCC(=O)NC(C)(C)C)[nH]c(=O)c2c1C do in these assays?
HT1080-NT tox: 1.7%; KB-3-1 tox: inactive; TDP1 cell noCPT: -10.6%; HT1080 IDH1KD tx: 1.1%; TDP1 cell CPT: -22.9%; KB-V1 MDR tox: inactive

Results for CC(C)Oc1ccccc1OCCCOc1cccc2cccnc12 ?
HT1080-NT tox: -4.5%; KB-3-1 tox: inactive; TDP1 cell noCPT: 20.6µM*; HT1080 IDH1KD tx: -29.9%; TDP1 cell CPT: inconclusive; KB-V1 MDR tox: inconclusive

How did CC(C)CNC(=O)N1c2ccccc2Sc2ccccc21 do in these assays?
HT1080-NT tox: 8.7%; KB-3-1 tox: inactive; TDP1 cell noCPT: inconclusive; HT1080 IDH1KD tx: -9.5%; TDP1 cell CPT: -2.6%; KB-V1 MDR tox: inconclusive

How did COc1ccc2c(c1)CCc1cnc(-n3ncc(C(=O)NCCCc4ccncc4)c3C)nc1-2 do in these assays?
TDP1 cell noCPT: 18.4µM*; TDP1 cell CPT: -2.3%[9.04 µM]

Results for COC(=O)c1ccc(NC(=O)c2ccccc2N(C)S(=O)(=O)c2ccccc2)cc1 ?
HT1080-NT tox: -7.5%; KB-3-1 tox: inactive; TDP1 cell noCPT: 20.6µM*; HT1080 IDH1KD tx: -16.8%; TDP1 cell CPT: inconclusive; KB-V1 MDR tox: inactive

What do the screens show for `CCCCCCC1CCC(C(=O)NC(C(=O)O)C(C)C)CC1` (configuration not stated)?
KB-3-1 tox: inactive; TDP1 cell noCPT: -28.6%; TDP1 cell CPT: -29.5%; KB-V1 MDR tox: inactive

What do the screens show for `C[C@H](CO)N1C[C@H](C)[C@H](CN(C)C(=O)Nc2ccccc2F)OCc2cnnn2CCCC1=O`?
HT1080-NT tox: 3.7%; KB-3-1 tox: inactive; TDP1 cell noCPT: 4.6%; HT1080 IDH1KD tx: 15.3%; TDP1 cell CPT: -0.3%; KB-V1 MDR tox: inactive

How did COc1ccc(-n2c(C)cc(C(=O)Cn3c(NCCO)nc4ccccc43)c2C)cc1 do in these assays?
HT1080-NT tox: -17.6%; KB-3-1 tox: inconclusive; TDP1 cell noCPT: 20.6µM*; HT1080 IDH1KD tx: -26.4%; TDP1 cell CPT: inconclusive; KB-V1 MDR tox: inconclusive

Results for CCN1C(=O)[C@H]2[C@@H](c3ccc(OC)cc3)N[C@]3(CCCN(Cc4ccc(Cl)cc4)C3=O)[C@H]2C1=O ?
HT1080-NT tox: -10.3%; KB-3-1 tox: inactive; TDP1 cell noCPT: inconclusive; HT1080 IDH1KD tx: -10.6%; TDP1 cell CPT: inconclusive; KB-V1 MDR tox: inconclusive

Results for Cc1cc(C(C)(C)CC(C)(C)C)ccc1OCCOCC[N+](C)(C)Cc1ccccc1 ?
HT1080-NT tox: inconclusive; KB-3-1 tox: inconclusive; TDP1 cell noCPT: 4.11µM*; HT1080 IDH1KD tx: inconclusive; TDP1 cell CPT: 3.66µM*; KB-V1 MDR tox: inactive

How did C=CCOc1ccccc1CN1CCCN(C)CC1 do in these assays?
HT1080-NT tox: -23.0%; KB-3-1 tox: inactive; TDP1 cell noCPT: -7.9%; HT1080 IDH1KD tx: -19.0%; TDP1 cell CPT: 1.2%; KB-V1 MDR tox: inactive

What do the screens show for `O=C(Nc1cc(Cl)ccc1Cl)c1cc(S(=O)(=O)N2CCCc3ccccc32)ccc1F`?
KB-3-1 tox: inactive; TDP1 cell noCPT: inconclusive; TDP1 cell CPT: 23.1µM*; KB-V1 MDR tox: inactive

What do the screens show for `CC1(C)N=C(SCC(=O)Nc2ccc(Cl)cc2)C(c2ccc(Cl)cc2)=N1`?
HT1080-NT tox: -22.1%; KB-3-1 tox: inconclusive; TDP1 cell noCPT: 18.4µM*; HT1080 IDH1KD tx: -9.1%; TDP1 cell CPT: inconclusive; KB-V1 MDR tox: inconclusive

How did CCOc1ccccc1Nc1sc(C(=O)c2ccccc2)c(N)c1C(=O)NCCc1ccccc1 do in these assays?
KB-3-1 tox: inactive; TDP1 cell noCPT: inconclusive; TDP1 cell CPT: inconclusive; KB-V1 MDR tox: inactive

How did CCN(CC)S(=O)(=O)c1ccc2nc(NC(=O)c3ccc(Br)o3)sc2c1 do in these assays?
KB-3-1 tox: inactive; TDP1 cell noCPT: -19.3%; TDP1 cell CPT: -16.6%; KB-V1 MDR tox: inactive

How did COc1ccc(S(=O)(=O)N2CCCCCC2)cc1C(=O)N(C)Cc1ccc(Cl)cc1Cl do in these assays?
HT1080-NT tox: inconclusive; KB-3-1 tox: inconclusive; TDP1 cell noCPT: inconclusive; HT1080 IDH1KD tx: inconclusive; TDP1 cell CPT: inconclusive; KB-V1 MDR tox: inactive

How did FC(F)(F)c1ccc(-c2cccc3c2C2CC3CCN2Cc2ccc3c(c2)OCO3)cc1 (configuration not stated) do in these assays?
HT1080-NT tox: inconclusive; KB-3-1 tox: inactive; TDP1 cell noCPT: 16.4µM*; HT1080 IDH1KD tx: 0.1%; TDP1 cell CPT: inconclusive; KB-V1 MDR tox: inactive

Results for COC[C@H]1CCCN1[C@@H]1CS(=O)(=O)N[C@H]1COCc1ccccc1 ?
HT1080-NT tox: 18.8%; KB-3-1 tox: inactive; TDP1 cell noCPT: -28.0%; HT1080 IDH1KD tx: 16.3%; TDP1 cell CPT: -19.4%; KB-V1 MDR tox: inactive

Results for Cc1onc(-c2ccccc2Cl)c1C(=O)Nc1cccc2cccnc12 ?
HT1080-NT tox: -25.7%; KB-3-1 tox: inactive; TDP1 cell noCPT: 4.11µM*; HT1080 IDH1KD tx: inconclusive; TDP1 cell CPT: 9.2µM*; KB-V1 MDR tox: 11.6µM*

Results for CN1CCN(C2=Cc3ccccc3Sc3cc(F)c(F)cc32)CC1 ?
HT1080-NT tox: inconclusive; KB-3-1 tox: inconclusive; TDP1 cell noCPT: inconclusive; HT1080 IDH1KD tx: inconclusive; TDP1 cell CPT: inconclusive; KB-V1 MDR tox: inactive

How did C=CCC[C@H](Cc1ccc(F)cc1)C(=O)OC[C@@H](C)NC(=O)[C@@H](CC=C)CC(=O)N[C@H](CO)Cc1ccccc1 do in these assays?
HT1080-NT tox: -7.4%; KB-3-1 tox: inconclusive; TDP1 cell noCPT: inconclusive; HT1080 IDH1KD tx: -16.9%; TDP1 cell CPT: inconclusive; KB-V1 MDR tox: inactive
